Activity calls are given as the source filed them.
Tests used:
[1] = binders of probe aFSTL3 on microarray, primary screen, stem cell growth factor project, biochemical, small-molecule microarray, fluorescence 635/667 (AID 1064); conditions: higher = more signal;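 also: measures binding of the biotinylated anti-FSTL3 antibody to printed compounds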
[2] = binders from COS7 lysate, DM2A8 probe, primary screen, torsin A project, cell lysate, small-molecule microarray, fluorescence 635/667 (AID 1065); conditions: higher = more signal, COS7 lysate expressing mutant human TOR1A
[3] = binders of probe aFGF2 on microarray, primary screen, stem cell growth factor project, biochemical, small-molecule microarray, fluorescence 635/667 (AID 1067); conditions: higher = more signal;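 also: measures binding of biotinylated aFGF2 protein to printed compounds on slides; z-score merges feature fluorescence and signal-to-noise across triplicate slides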
[4] = binders of probe aFGF10 on microarray, primary screen, stem cell growth factor project, biochemical, small-molecule microarray, fluorescence 635/667 (AID 1071); conditions: higher = more signal;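 also: score merges 667 nm spot intensity and signal to noise from triplicate slides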
[5] = molecular target: Neurogenic locus notch homolog protein 2 (Homo sapiens) (UniProt Q04721); test: Notch2 binders on small-molecule microarrays, primary screen, biochemical, small-molecule microarray, 635 nm fluorescence, stem cell growth factors (AID 1073); conditions: Notch2 binding, higher = more signal
[6] = molecular target: Pro-neuregulin-1, membrane-bound isoform (Homo sapiens) (UniProt Q02297); test: NRG1 binders on small-molecule microarrays, primary screen, psychiatric disease protein project, biochemical, small-molecule microarray, fluorescence 635/667 (AID 1075); conditions: NRG1 binding, 635 nm fluorescence, higher = more signal;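 also: score combines 667 nm spot fluorescence with signal to noise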
[7] = test system: Neuregulin-1 EGF-like domain; test: binders of neuregulin-1 EGF-like domain, primary screen, biochemical, small-molecule microarray, 635 nm fluorescence (AID 1081); conditions: small-molecule microarray binding, higher = more signal;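 also: binding of the protein to compounds printed on small-molecule microarray slides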
[8] = FRG1 promoter luciferase signal modulators, primary screen, FRG1 inhibition for FSHD, cell-based, C2C12 myotubes, firefly/Renilla luciferase, luminescence (AID 1084); conditions: higher = more signal, called active from +8 up or from −8 down
[9] = binders of probe aFST on microarray, primary screen, stem cell growth factor project, biochemical, small-molecule microarray, fluorescence 635/667 (AID 1086); conditions: higher = more signal;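 also: score merges 667 nm fluorescence with signal-to-noise of each printed compound spot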
[10] = binders of probe aHhip on microarray, primary screen, stem cell growth factor project, biochemical, small-molecule microarray, fluorescence 635/667 (AID 1087); conditions: higher = more signal;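 also: score merges spot fluorescence at 667nm with spot signal to noise ratio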
[11] = test system: PRMT1 (protein arginine N-methyltransferase 1); test: PRMT1 binders on small-molecule microarrays, primary screen, biochemical, small-molecule microarray, 635 nm fluorescence (AID 1088); conditions: small-molecule microarray binding, higher = more signal;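 also: binding of Prmt1 protein to compounds spotted on small-molecule microarray slides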
[12] = yeast growth modulation, basal conditions, primary screen, YJM789 clinical isolate, OD600, 24 h (AID 1089);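 also: growth of clinical yeast isolate S. cerevisiae YJM 789 seeded 1000 cells per well; test concentration not given here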; conditions: S. cerevisiae YJM789 growth, higher = more signal, called active from +8 up or from −8 down
[13] = fission yeast growth modulation, primary screen, strain 972, OD600, 24 h, no modulator (AID 1090);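 also: basal condition with compound alone and no growth modifier present; test concentration not given here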; conditions: S. pombe 972 growth, higher = more signal, called active from +8 up or from −8 down
[14] = S. cerevisiae growth modulation with rapamycin, primary screen, strain BY4716, OD600, 96 h (AID 1091); conditions: higher = more signal, called active from +8 up or from −8 down; also: test concentration not given here
[15] = molecular target: Torsin-1A-interacting protein 2 (Homo sapiens) (UniProt Q8NFQ8); test: LULL1 binders on small-molecule microarray, primary screen, cell lysate, human LULL1 lysate, 635/667 nm fluorescence (AID 1092); conditions: hLULL1 lysate binding, 635 nm fluorescence, higher = more signal;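 also: probe is lysate of COS7 cells overexpressing human LULL1; score merges per-feature 667 nm fluorescence with signal-to-noise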
[16] = E. coli growth modulation, two-sided OD650, primary screen, E. coli filamentation project, strain DRC41, 24 h (AID 1093); conditions: OD650, 24 h, higher = more signal, called active from +8 up or from −8 down;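 also: MC1000 strain lacking acrAB efflux and sulA so SOS filamentation is blocked; test concentration not given here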
[17] = small-molecule microarray binders of probe aLefty2, primary screen, biochemical, biotinylated probe, 635/667 nm fluorescence (AID 1094); conditions: higher = more signal;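 also: score merges spot fluorescence near 667 nm with spot signal-to-noise ratio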
[18] = test system: Noggin (protein binding on small-molecule microarray); test: Noggin binders on small-molecule microarray, primary screen, biochemical, 635/667 nm fluorescence (AID 1095); conditions: 635 nm fluorescence, higher = more signal;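 also: score merges 667 nm feature fluorescence with signal to noise over triplicate slides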
[19] = molecular target: Neurogenic locus notch homolog protein 3 (Homo sapiens) (UniProt Q9UM47); test: NOTCH3 binders on small-molecule microarray, primary screen, biochemical, 635/667 nm fluorescence (AID 1096); conditions: NOTCH3 binding, 635 nm fluorescence, higher = more signal
[20] = small-molecule microarray binders of probe aEGFR, primary screen, biochemical, biotinylated probe, 635/667 nm fluorescence (AID 1097); conditions: higher = more signal;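 also: probe is a biotinylated anti-EGFR antibody binding compounds printed on slides; score combines fluorescence near 667 nm and signal to noise of each spot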

Chain of Neurogenic locus notch homolog protein 2 (Homo sapiens) (Q04721 whole entry, looked up, canonical isoform): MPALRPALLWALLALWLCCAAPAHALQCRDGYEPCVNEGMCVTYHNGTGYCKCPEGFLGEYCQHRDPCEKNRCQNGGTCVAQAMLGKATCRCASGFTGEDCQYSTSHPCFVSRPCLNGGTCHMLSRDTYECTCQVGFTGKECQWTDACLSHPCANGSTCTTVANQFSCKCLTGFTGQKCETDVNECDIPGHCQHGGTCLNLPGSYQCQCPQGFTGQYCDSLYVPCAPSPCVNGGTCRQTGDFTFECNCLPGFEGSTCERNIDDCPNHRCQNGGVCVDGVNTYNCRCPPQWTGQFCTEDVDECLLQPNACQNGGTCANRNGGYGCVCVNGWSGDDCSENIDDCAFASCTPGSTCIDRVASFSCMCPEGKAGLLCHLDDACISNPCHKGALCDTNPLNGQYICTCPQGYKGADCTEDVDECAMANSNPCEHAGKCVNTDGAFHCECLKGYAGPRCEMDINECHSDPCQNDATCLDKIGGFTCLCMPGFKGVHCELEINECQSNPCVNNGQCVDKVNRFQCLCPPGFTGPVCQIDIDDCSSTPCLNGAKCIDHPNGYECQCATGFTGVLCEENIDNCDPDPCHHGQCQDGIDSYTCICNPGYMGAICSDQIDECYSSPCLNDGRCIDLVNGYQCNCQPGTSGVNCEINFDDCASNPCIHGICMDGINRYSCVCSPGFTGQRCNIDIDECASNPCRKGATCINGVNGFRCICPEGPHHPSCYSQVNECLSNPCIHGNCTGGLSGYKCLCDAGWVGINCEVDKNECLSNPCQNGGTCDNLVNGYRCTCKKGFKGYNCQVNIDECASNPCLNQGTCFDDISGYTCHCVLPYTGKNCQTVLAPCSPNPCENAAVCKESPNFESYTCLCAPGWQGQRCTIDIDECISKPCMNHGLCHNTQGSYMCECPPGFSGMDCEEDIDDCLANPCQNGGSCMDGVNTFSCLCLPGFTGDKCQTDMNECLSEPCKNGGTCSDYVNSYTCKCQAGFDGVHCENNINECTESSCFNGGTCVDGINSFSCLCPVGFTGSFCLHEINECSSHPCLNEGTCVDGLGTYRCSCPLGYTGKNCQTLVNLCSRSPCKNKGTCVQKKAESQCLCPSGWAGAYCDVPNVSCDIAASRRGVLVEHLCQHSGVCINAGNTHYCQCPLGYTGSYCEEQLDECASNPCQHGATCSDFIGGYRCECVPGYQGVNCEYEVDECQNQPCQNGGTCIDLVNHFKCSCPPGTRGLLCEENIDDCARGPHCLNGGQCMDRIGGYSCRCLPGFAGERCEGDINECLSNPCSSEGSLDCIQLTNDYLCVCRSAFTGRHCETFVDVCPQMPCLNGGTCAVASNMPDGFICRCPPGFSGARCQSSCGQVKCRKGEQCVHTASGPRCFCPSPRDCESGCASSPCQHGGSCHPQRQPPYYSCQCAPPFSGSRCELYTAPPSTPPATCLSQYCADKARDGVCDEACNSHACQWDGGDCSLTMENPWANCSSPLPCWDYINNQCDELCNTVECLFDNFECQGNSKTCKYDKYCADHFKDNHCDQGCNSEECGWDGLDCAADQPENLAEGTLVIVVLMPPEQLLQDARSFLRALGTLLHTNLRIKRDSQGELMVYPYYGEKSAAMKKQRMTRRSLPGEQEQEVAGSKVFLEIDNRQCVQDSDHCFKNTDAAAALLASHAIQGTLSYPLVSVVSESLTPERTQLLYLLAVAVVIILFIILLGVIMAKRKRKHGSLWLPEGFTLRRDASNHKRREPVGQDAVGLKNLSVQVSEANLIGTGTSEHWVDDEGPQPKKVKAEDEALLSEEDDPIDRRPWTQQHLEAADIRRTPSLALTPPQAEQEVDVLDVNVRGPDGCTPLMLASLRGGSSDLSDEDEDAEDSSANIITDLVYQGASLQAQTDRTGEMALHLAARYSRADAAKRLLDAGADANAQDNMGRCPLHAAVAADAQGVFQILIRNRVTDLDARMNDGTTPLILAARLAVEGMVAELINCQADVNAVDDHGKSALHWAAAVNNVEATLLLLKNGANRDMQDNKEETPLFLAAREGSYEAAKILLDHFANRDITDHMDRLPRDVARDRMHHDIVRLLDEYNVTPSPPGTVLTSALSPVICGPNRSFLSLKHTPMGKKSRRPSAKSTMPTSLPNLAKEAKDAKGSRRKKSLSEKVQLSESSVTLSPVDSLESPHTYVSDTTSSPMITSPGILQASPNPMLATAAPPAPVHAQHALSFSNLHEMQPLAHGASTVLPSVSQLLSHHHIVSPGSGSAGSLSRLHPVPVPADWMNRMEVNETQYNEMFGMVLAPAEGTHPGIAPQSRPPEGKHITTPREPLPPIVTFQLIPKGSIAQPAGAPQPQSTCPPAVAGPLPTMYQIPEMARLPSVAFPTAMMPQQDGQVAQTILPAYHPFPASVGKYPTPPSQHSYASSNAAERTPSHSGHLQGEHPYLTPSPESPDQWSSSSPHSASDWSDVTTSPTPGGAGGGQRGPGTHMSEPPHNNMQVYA
Chain of Torsin-1A-interacting protein 2 (Homo sapiens) (Q8NFQ8 whole entry, looked up): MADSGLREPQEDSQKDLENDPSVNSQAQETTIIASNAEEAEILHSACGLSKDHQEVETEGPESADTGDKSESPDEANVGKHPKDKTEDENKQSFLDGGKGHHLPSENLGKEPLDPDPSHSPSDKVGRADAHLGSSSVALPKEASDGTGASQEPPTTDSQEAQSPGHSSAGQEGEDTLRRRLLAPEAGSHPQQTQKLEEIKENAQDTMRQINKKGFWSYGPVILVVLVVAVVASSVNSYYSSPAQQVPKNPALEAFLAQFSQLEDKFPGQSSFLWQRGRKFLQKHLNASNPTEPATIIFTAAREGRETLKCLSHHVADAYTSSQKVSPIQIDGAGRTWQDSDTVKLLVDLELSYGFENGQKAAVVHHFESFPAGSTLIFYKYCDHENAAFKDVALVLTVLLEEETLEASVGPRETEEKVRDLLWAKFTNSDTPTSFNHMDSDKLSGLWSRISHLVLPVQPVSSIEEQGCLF
Chain of Pro-neuregulin-1, membrane-bound isoform (Homo sapiens) (Q02297 whole entry, looked up, the tested form may be a part, canonical isoform): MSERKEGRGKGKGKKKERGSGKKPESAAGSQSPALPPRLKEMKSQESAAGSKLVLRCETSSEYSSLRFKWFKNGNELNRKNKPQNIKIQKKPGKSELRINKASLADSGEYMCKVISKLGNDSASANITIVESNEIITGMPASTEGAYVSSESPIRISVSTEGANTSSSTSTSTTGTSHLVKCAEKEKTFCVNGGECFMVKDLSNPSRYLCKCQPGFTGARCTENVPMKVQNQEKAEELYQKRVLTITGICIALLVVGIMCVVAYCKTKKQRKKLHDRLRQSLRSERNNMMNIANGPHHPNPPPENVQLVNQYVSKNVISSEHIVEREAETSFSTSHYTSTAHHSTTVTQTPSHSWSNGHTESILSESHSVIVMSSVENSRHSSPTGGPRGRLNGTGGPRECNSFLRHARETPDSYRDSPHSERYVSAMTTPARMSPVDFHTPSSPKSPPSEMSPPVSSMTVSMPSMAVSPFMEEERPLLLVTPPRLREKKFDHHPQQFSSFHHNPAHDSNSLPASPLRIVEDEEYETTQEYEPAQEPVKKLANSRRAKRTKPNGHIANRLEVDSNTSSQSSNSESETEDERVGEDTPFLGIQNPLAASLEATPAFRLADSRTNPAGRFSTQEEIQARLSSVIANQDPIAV

SMILES	composite z-score [1]	composite z-score [2]	composite z-score [3]	composite z-score [4]	composite z-score [5]	composite z-score [6]	composite z-score [7]	z-score [8]	composite z-score [9]	composite z-score [10]	composite z-score [11]	z-score [12]	z-score [13]	z-score [14]	composite z-score [15]	z-score [16]	composite z-score [17]	composite z-score [18]	composite z-score [19]	composite z-score [20]
C[C@@H]1NC(=O)[C@@]23C(=O)N[C@@H](Cc4ccccc4)C2[C@H](C)[C@@]2(C)O[C@H]2C3/C=C/C/C=C\CNC(=O)[C@@H]2CCCN2C1=O (stereo not given in full)	-0.301	0.009	-0.158	0.139	-0.355	-0.365	0.519	0.251 (inactive)	-0.276	-0.249	-0.422	-0.498 (inactive)	-0.409 (inactive)	-0.524 (inactive)	-0.516	-0.874 (inactive)	-0.132	-0.044	-0.526	-0.266
CCOC(=O)C[C@H]1[C@H](OC(=O)Cc2ccc3c(c2)OCO3)[C@@H](NC(=O)Cc2ccc(OC)cc2)c2cc(OCCCO)ccc2N1C(=O)c1ccc2ccccc2n1	-0.362	0.401	-0.104	0.466	0.255	0.371	0.752	-3.56 (inactive)	0.103	-0.274	0.317	-2.05 (inactive)	-1.34 (inactive)	0.758 (inactive)	0.708	2.08 (inactive)	-0.137	0.14	0.32	-0.146
NCCCCCNC(=O)[C@@H]1C[C@@H]2C(=O)NCC(=O)N2[C@@H]1c1cccc(OCCO)c1	-0.144	0.45	0.108	0.773	0.756	0.889	1.34	0.0981 (inactive)	0.417	0.151	1.44	-0.0012 (inactive)	-0.926 (inactive)	0.267 (inactive)	1.32	2.01 (inactive)	0.086	1.35	0.712	-0.0158
COc1cc(CO)cc(I)c1O[C@H]1C=C(C(=O)NCCO)C[C@@H](NCc2ccc(F)cc2)[C@@H]1O	-0.519	0.254	0.0062	1.34	0.366	0.406	-0.0461	-1.14 (inactive)	0.245	-0.0645	1.07	1.41 (inactive)	-9.13 (active)	0.388 (inactive)	-0.135	0.944 (inactive)	-0.109	0.938	0.305	-0.128
O=C1O[C@@H](c2ccccc2)[C@@H](c2ccccc2)N2[C@@H](c3ccc(O)cc3)[C@]3(C(=O)Nc4ccc(C#CC5=CCCCC5)cc43)[C@@H](C(=O)NC[C@H](O)c3ccccc3)[C@H]12	0.135	1.76	-0.0181	0.508	1.52	1.2	1.35	0.754 (inactive)	0.398	0.251	1.54	1.31 (inactive)	0.18 (inactive)	2.89 (inactive)	2.55	1.24 (inactive)	-0.0916	1.22	1.07	0.12

— PubChem BioAssay
